Measured values published in PubChem BioAssay (EPA / NIEHS).
Records with an inconclusive call do not appear. Active and inactive are the calls of the source. Rule for the calls: active = hit-call score of the fitted dose curve at least 0.9, where 1 is the maximum; inconclusive = response in the unintended direction; inactive = score below 0.9.

The compounds below were run against Oxysterols receptor LXR-alpha (Homo sapiens) (UniProt Q13133) (assay: ATG_LXRa_TRANS: Attagene TRANS-FACTORIAL HepG2 Assay for human Liver X Receptor alpha (LXRa) (AID 2282980)). Details: HepG2 Attagene TRANS reporter, LXRa transactivation.
Method in brief: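 HepG2 cells were transiently transfected with multiplexed reporter units driven by chimeric LXRa–GAL4 fusion proteins, then dosed for 24 h. Reporter mRNA was quantified by RT-PCR, fluorescent labelling and capillary electrophoresis; gain of signal fitted against DMSO baseline.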

Chain of Oxysterols receptor LXR-alpha (Homo sapiens) (Q13133 whole entry, looked up, the tested form may be a part): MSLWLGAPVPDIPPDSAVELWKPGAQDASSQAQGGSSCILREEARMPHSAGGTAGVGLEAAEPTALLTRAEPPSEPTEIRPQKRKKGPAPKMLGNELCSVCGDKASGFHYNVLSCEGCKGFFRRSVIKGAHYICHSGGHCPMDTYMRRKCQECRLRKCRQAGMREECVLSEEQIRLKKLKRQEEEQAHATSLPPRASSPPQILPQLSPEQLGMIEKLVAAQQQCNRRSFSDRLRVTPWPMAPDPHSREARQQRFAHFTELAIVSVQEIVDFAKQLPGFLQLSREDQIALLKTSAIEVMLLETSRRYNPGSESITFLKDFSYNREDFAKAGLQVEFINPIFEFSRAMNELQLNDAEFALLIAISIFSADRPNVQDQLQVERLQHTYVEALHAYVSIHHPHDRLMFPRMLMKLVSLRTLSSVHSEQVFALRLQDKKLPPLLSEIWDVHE

outcome, inactive:
C=CC(C)(O)CCC=C(C)CCC=C(C)C (stereo not drawn)
Clc1ccc(Cl)c(Cl)c1Cl
O=c1cc(-c2ccccc2)oc2cc(O)cc(O)c12
CN1Cc2c(N)cccc2C(c2ccccc2)C1 (stereo not drawn)
O=C1OC2(c3cc(Br)c(O)c(Br)c3Oc3c2cc(Br)c(O)c3Br)c2c(Cl)c(Cl)c(Cl)c(Cl)c21
O=CCCc1ccccc1
O=S(=O)(O)c1cccc2c(S(=O)(=O)O)cccc12
CCOC(=S)SSC(=S)OCC
NCCOCCO
CC(=O)O[C@H](CC(=O)[O-])C[N+](C)(C)C
CCC(C)CCCC(C)(C)O (stereo not drawn)
COC(=O)Cc1cccc2ccccc12
CC(C)c1cccc(O)c1

The compounds below were run against Oxysterols receptor LXR-beta (Homo sapiens) (UniProt P55055) (assay: ATG_LXRb_TRANS: Attagene TRANS-FACTORIAL HepG2 Assay for human Liver X Receptor beta (LXRb) (AID 2282981)). Details: HepG2 Attagene TRANS GAL4-LXRb reporter, mRNA.
Method in brief: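 HepG2 cells transiently transfected with GAL4-UAS reporter units for chimeric NR-Gal4 proteins, dosed for 24 h. Reporter transcripts measured by RT-PCR and capillary electrophoresis; gain-of-signal fitting relative to DMSO.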

Chain of Oxysterols receptor LXR-beta (Homo sapiens) (P55055 whole entry, looked up, the tested form may be a part): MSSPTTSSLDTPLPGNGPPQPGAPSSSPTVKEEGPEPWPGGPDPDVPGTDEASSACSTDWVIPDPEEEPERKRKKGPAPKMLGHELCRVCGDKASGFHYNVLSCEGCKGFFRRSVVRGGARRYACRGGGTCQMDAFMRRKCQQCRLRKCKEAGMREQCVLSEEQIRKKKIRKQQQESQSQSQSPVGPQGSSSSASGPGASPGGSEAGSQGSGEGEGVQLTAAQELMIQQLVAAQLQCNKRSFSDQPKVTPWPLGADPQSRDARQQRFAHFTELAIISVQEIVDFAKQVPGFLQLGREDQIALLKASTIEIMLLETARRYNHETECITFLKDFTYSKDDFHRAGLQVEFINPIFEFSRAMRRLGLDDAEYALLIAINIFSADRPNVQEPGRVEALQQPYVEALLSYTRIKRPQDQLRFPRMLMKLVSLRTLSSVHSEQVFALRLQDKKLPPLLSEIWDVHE

outcome, inactive:
CC1(C)[C@H](C(=O)OCc2cccc(Oc3ccccc3)c2)[C@@H]1C=C(Cl)Cl
O=C(O)CCCCCCCCCCC(=O)O
COc1ccc(Nc2ccccc2)c(C)c1
CNCCCC12CCC(c3ccccc31)c1ccccc12
OC[C@H]1O[C@H](O[C@]2(CCl)O[C@H](CCl)[C@@H](O)[C@@H]2O)[C@H](O)[C@@H](O)[C@H]1Cl
O=C(O)c1ccc([N+](=O)[O-])cc1
COCCOCCOCCOCCOCCO
O=C(O)CCSCCC(=O)O
Nc1ccc(F)c([N+](=O)[O-])c1
Cc1cccc(Nc2ccccc2C(=O)O)c1C
CCCCCCCCCCCCCOS(=O)(=O)O
COc1ccnc(CS(=O)c2nc3cc(OC(F)F)ccc3[nH]2)c1OC (stereo not drawn)
CCCCN
CC(C)(CO)[N+](=O)[O-]
Cc1cccc(C)c1[N+](=O)[O-]
CCO[Si](CCCS)(OCC)OCC
C=CC(=O)OCC(O)COc1ccccc1 (stereo not drawn)
c1ccc2[nH]ccc2c1
Nc1cccc(S(=O)(=O)c2cccc(N)c2)c1
O=C(O)CCCCC1CCSS1 (stereo not drawn)
CC(=O)C(C)=O
CCCCOCCOCCSC#N
NC(N)=NC(=O)c1nc(Cl)c(N)nc1N
O=Cc1ccc(F)cc1

AC50, active:
COCCCOc1ccnc(CS(=O)c2nc3ccccc3[nH]2)c1C (stereo not drawn) 27.9 µM
